Experimental data taken from PubChem BioAssay AID588848 (Broad Institute, 2011).
Results with a measured potency or affinity are listed apart. Results filed as inconclusive are left out.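 The calls were made as follows: active = fitted half-maximal inhibiting dose no more than ten times the top valid dose tested; inconclusive = flat activity from -30 to -70%, or unreliable curve fit; inactive = the rest.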

Target: CAAX prenyl protease 2 (Homo sapiens) (UniProt Q9Y256)
Test: inhibition of Ras-converting CAAX endoprotease – biochemical, plate reader, dry powder samples, dose response (AID 588848)
Details: yeast membranes expressing human Rce1, fluorogenic peptide cleavage; series mostly up to 30 µM; activity change, negative = inhibition: at the top concentration

Sequence of CAAX prenyl protease 2 (Homo sapiens) (Q9Y256 whole entry, looked up): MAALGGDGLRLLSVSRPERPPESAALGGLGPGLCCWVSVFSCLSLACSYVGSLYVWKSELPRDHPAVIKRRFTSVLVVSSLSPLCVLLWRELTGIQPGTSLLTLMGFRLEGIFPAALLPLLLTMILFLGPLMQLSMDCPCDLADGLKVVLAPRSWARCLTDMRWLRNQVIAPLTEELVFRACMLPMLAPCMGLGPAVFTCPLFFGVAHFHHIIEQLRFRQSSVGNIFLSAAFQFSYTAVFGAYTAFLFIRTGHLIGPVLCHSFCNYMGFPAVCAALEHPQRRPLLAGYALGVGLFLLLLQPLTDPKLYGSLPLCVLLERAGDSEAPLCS

Activity change, negative = inhibition, inactive:
CN(C(=O)COC(=O)c1cn(-c2ccccc2)nc1-c1ccccc1)C1CCS(=O)(=O)C1 (stereo not given) -2.52%, Cc1cc(N2CCN(C(c3ccccc3)c3ccccc3)CC2)n2ncnc2n1 -8.64%, COc1ccc(-n2c(SCc3ccc([N+](=O)[O-])cc3)nnc2-c2ccc(C)cc2)cc1 7.73%, Cc1cccc(-c2nnc(SCc3ccc(C#N)cc3)n2Cc2ccco2)c1 13.3%, CC(C)c1c(C(=O)N/N=C/c2cccc3ccccc23)nnn1-c1nonc1N 8.17%, Cc1ccc(SCc2c(C(=O)N/N=C/c3ccccc3)nnn2-c2nonc2N)cc1 10.5%, CCOc1cccc(-c2c(C(=O)N/N=C/c3cccs3)nnn2-c2nonc2N)c1 14%, Cc1ccc(NC(=O)CCc2ccc(S(=O)(=O)NC3CCCCC3)cc2)cc1 9.46%, CCCOc1ccc(-c2c(C(=O)N/N=C/c3cccs3)nnn2-c2nonc2N)cc1 16.2%, Nc1nonc1-n1nnc(C(=O)N/N=C/c2cccc(Cl)c2)c1CSc1ccc(Cl)cc1 18.1%
